We go through 51 compounds from PubChem BioAssay AID1566 (Sanford-Burnham Center for Chemical Genomics, 2009).

The whole screen tested about 290,000 compounds, of which about 1,800 (0.62%) were called active. Cut-off read from the data, not from the text of the source: active = inhibition above about 50%; inactive = the rest. This excerpt belongs to a sample that is enriched for actives.

This test in a line: NOD2 signaling inhibitors, cell-based, luminescence, uHTS, HEK293 (AID 1566). The following applies: HEK293 NOD2/NF-kB luciferase reporter, at 4 µM, active compounds read high.
As usually defined, the inhibition is the change of the read-out against control, counted positive when it falls. For `COc1ccc(C(O)(C(C)C)C(CN2CCOCC2)c2ccccc2)cc1` (stereo unspecified), the inhibition is 8.6% (inactive). On to `O=C(CCCCCn1c(=S)[nH]c2ccc(N3CCOCC3)cc2c1=O)NCc1ccccc1`, for which the inhibition was 29.5% (inactive). Turning to `COc1ccc(-c2cc(=O)oc3cc(OCC(C)=O)ccc23)cc1`, the inhibition is -11.8% (inactive). Consider `Cc1ccc(NC(=O)c2cc3ccccc3oc2=O)cc1S(=O)(=O)N(C)C`, for which the inhibition is 85.6% (active). Take `CC(=O)NC1=C(NC2CCS(=O)(=O)C2)C(=O)c2ccccc2C1=O` (stereo unspecified): the inhibition is 5.3% (inactive). For the compound `C/C(=N/NC(=O)CN1CCN(Cc2ccccc2Cl)CC1)c1cccs1`, the inhibition is 20% (inactive).

On to `CCOC(=O)CSc1nc2sc3c(c2c(=O)[nH]1)CCCC3`, for which the inhibition was 8.9% (inactive). To `O=C(O)CCSc1nc2ccccc2s1` belongs 65.2% (active); to `CCc1c(C)nc2c(C)cccc2c1SCCC#N`, 12.6% (inactive); to `O=Nc1c2cc(-c3ccccc3)[nH]nc-2c2ccccc12`, -167% (inactive). For the compound `CCOCCCn1cnc2c(c1=O)c1nc3ccccc3nc1n2-c1ccc(C)cc1`, the inhibition is 24.1% (inactive).

For the compound `O=C(NCC1CCCN(C(=O)NCc2ccccc2)C1)c1ccc2c(c1)OCO2` (stereo unspecified), the inhibition was -0.6% (inactive). As for `S=C(NCc1ccccc1)Nc1cccc2ccccc12`, the inhibition was 3.3% (inactive). Regarding `O=C(N/N=C/c1ccco1)c1cccc(NC(=O)c2cccc(Cl)c2)c1`, the inhibition is 12.2% (inactive). For `CC(C)(C)c1ccc(C(=O)Nc2ccc(NC(=O)C(=O)O)cc2)o1`, the inhibition was 9.4% (inactive). `Cc1cccc(C(=O)c2cnc3ccccc3c2-c2ccccc2)c1`: the inhibition was 1.1% (inactive). In the case of `CCn1c(SCC(=O)Nc2nc(-c3ccccc3)cs2)nnc1-c1ccccc1O`, the inhibition is 11.1% (inactive). Regarding `COc1ccccc1NCC(=O)N/N=C/c1c(O)ccc2ccccc12`, the inhibition is 25% (inactive).

As for `CCOC(=O)C1CCN(C(=O)COC(=O)c2ccc(Br)o2)CC1`, the inhibition is 20.2% (inactive). Take `COc1ccc(/C=N/n2cnc3c([nH]c4ccc(F)cc43)c2=O)cc1CN1CCCC1`: the inhibition was 12.1% (inactive). Turning to `CCOC(=O)c1c(-c2ccccc2)csc1NC(=O)CSc1nnnn1C`, the inhibition is 12.2% (inactive). Turning to `Cc1cc(C(=O)COC(=O)c2ccccc2NCCO)c(C)n1CC1CCCO1` (stereo unspecified), the inhibition is -4.6% (inactive).

For the compound `COCCN1CN=C(NS(=O)(=O)c2ccc(C)cc2)NC1`, the inhibition was 6.3% (inactive). Consider `COc1ccc(NC(=O)c2ccc(NCC3CCCO3)c([N+](=O)[O-])c2)cc1` (stereo unspecified), for which the inhibition is 13.3% (inactive). With `COc1ccc(/C=N/n2c(SC)nnc2-c2ccccc2)c(OC)c1OC`, the inhibition was -38.9% (inactive). In the case of `Clc1ccc(C2[C@H]3CN(Cc4ccc(-c5ccccc5)cc4)[C@H](c4ccccc4)C34CC2(c2ccccc2)C4)cn1` (stereo partly specified), the inhibition was 6.2% (inactive).

`O=C(O)c1ccccc1C(=O)Nc1ccc(Oc2ccccc2)cc1`: the inhibition is 7.7% (inactive).

In the case of `Cc1cc(C(=O)COc2ccc3ccc(=O)oc3c2)c(C)n1Cc1cccs1`, the inhibition was -4.5% (inactive). As for `Cc1ccc(Cn2c(SC3CCOC3=O)nc3ccccc3c2=O)cc1` (stereo unspecified), the inhibition is -3.1% (inactive).

`CCOc1ccccc1N1CCN(C(=O)c2c(Cl)cnn2C)CC1`: the inhibition is 9.1% (inactive). As to `Cc1cnnn1-c1cccc([N+](=O)[O-])c1`, the inhibition is -9.2% (inactive). Then `COc1ccccc1N1CCN(C(=O)c2cc(C(=O)N3CCN(c4ccccc4OC)CC3)cc([N+](=O)[O-])c2)CC1`, with 3.5% (inactive). As for `O=C(O)c1ccc2c(c1)CCC2`, the inhibition was 25.5% (inactive). With `CN1C(=O)/C(=C\c2ccccc2F)Sc2ccc(C(=O)NC3CCN(Cc4ccccc4)CC3)cc21`, the inhibition was 58.2% (active). As to `CCCn1ncc(CN2CCC(Oc3ccc(C(=O)N4CCCC4)cc3)CC2)c1C`, the inhibition is -37.8% (inactive). For `COc1ccc(/C=C/C(=O)Oc2ccc(C)cc2)cc1`, the inhibition is 7.2% (inactive).

Regarding `CNC(=O)COC(=O)c1c2c(nc3ccccc13)CCC2`, the inhibition was 4.8% (inactive). Turning to `Cc1cc(NC(=O)CSc2nnnn2C)n(-c2ccccc2)n1`, the inhibition was 6.4% (inactive).

In the case of `CC[n+]1c(/C=C/c2ccc(N(C)C)cc2)ccc2ccccc21`, the inhibition is 17.2% (inactive).

Turning to `CCN(CC)c1ccc(S(=O)(=O)N2CCOCC2)cc1NC(=O)CN1CCN(Cc2ccccc2)CC1`, the inhibition was -7.9% (inactive). To `COc1ccc(C2NC(=O)NC(C)=C2[N+](=O)[O-])cc1OC` (stereo unspecified) belongs 9.2% (inactive); to `CC(=O)Nc1cc2c(=O)n(Cc3ccccc3)c(C)nc2cc1N1CCOCC1`, 9.5% (inactive); to `CCCCCn1ccc(=N)cc1`, 31.1% (inactive).

Regarding `Nc1nonc1C(=O)N/N=C/c1ccc(-c2cccc([N+](=O)[O-])c2)o1`, the inhibition is 19.7% (inactive). As for `COc1cc(SC)ccc1C(=O)Nc1nc(C)cc(C)n1`, the inhibition is 10.5% (inactive). Then `O=C(O)CC(NC(=O)c1cccc([N+](=O)[O-])c1)c1ccc2c(c1)OCO2` (stereo unspecified), with 14.8% (inactive); and `Cc1ccccc1NC(=O)c1sc2nc(N3CCOCC3)c3c(c2c1N)CCCC3`, with 23.1% (inactive). As to `CC(=O)Nc1ccc(S(=O)(=O)Nc2ccc3ccccc3n2)cc1`, the inhibition was 10.8% (inactive).

Consider `Cc1cc(C(=O)Nc2ccccc2C(=O)O)ccc1NC(=O)COc1cccc(C)c1C`, for which the inhibition was 47.7% (inactive). Regarding `CSc1ccc(C(=O)C2CCCN(C(=O)CCc3cnn(C)c3)C2)cc1` (stereo unspecified), the inhibition was 11% (inactive).

Turning to `O=C(O)c1cc(N/N=C/c2ccc3c(c2)OCO3)ccc1Cl`, the inhibition was -118% (inactive).
